Reference: PubChem BioAssay AID2501 (Southern Research Specialized Biocontainment Screening …, 2010)
The whole screen tested about 2,200 compounds, of which about 1,200 (55%) were called active. Cut-off not given; nearly all actives show IC50 up to about 92 µM. So high a share suggests a set chosen from earlier hits. This is one part of the list.

Assay: counter assay for TAg ATPase ADP read-out – biochemical, ADP-Hunter, fluorescence, counter-screen (AID 2501);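 further: purified T antigen ATPase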
Details: series mostly up to 100 µM

SMILES	IC50
O=C1NC(=S)NC(=O)C1=Cc1ccc2c(c1)CCN2CCCCl	inactive
CN(C)c1ccc(C=C2C(=O)NC(=S)NC2=O)cc1[N+](=O)[O-]	inactive
NC(N)=Nc1ccc2[nH]c3c(c2c1)C[C@@]1(O)[C@H]2Cc4ccc(O)c5c4[C@@]1(CCN2CC1CC1)[C@H]3O5	inactive
O=C(O)CCC(=O)NCCC1=c2ccccc2=N/C1=C\c1c(O)n(Cc2ccc(F)cc2)c(=S)[nH]c1=O	inactive
NS(=O)(=O)c1ccc(-c2ccc(C=C3C(=O)NC(=S)NC3=O)o2)cc1	inactive
N/C(=N\N=C\c1ccc(O)cc1O)N[N+](=O)[O-]	4.1 µM (active)
O=C1NC(=O)C(=Cc2csc3ccccc23)C(=O)N1	inactive
CCOC(=O)CSCCOc1ccc(C=C2C(=O)NC(=O)NC2=O)cc1OC	inactive
COc1ccc(N2C(=O)/C(=C/c3ccco3)C(=O)NC2=S)cc1	inactive
COc1cccc(C(=O)NC2CC3CCCC(C2)N3CC(=O)Nc2ccc(N(C)C)cc2)c1 (centres undefined)	3.14 µM (active)
CN(C)[C@@H]1C(=O)C(C(N)=O)=C(O)[C@@]2(O)C(=O)C3=C(O)c4c(O)cccc4[C@@](C)(O)[C@H]3C[C@@H]12	inactive
O=c1cc(-c2ccc(O)c(O)c2)oc2c(C3O[C@H](CO)[C@@H](O)[C@H](O)[C@H]3O)c(O)cc(O)c12 (some centres undefined)	4.81 µM (active)
C=CCN1C(=O)/C(=C/c2cc(C)n(-c3cccnc3)c2C)C(=O)NC1=S	inactive
CC(Cc1ccccc1Sc1ccc(O)cc1)N(C)C (centres undefined)	1.99 µM (active)
CCN(CC)C(=O)c1ccc2c(c1)C1C(Cl)C(Sc3ccccc3[N+](=O)[O-])CC1C(C(=O)O)N2 (centres undefined)	inactive
COP(=S)(OC)SCN1C(=O)c2ccccc2C1=O	inactive
O=c1cc(-c2ccc(O)c(O)c2)oc2cc(O)cc(O)c12	8.07 µM (active)
COc1cc2c(cc1OC)CC[N+](C)=C2	inactive
O=c1c(O)c(-c2ccc(O)c(O)c2)oc2cc(O)cc(O)c12	98.5 µM (active)
Oc1ccc(C[C@H]2NCCc3cc(O)c(O)cc32)cc1O	inactive
Cc1ccccc1-n1c(C)cc(/C=C2/C(=O)NC(=O)N(Cc3ccco3)C2=O)c1C	inactive
COc1cc2c(cc1OC)-c1c(OC)c(OC)cc3c1[C@H](C2)[N+](C)(C)CC3	inactive
NS(=O)(=O)c1ccc(-c2ccc(C=C3C(=O)NC(=O)NC3=O)o2)cc1	inactive
N#CSCC(=O)N1c2ccccc2CCc2ccccc21	inactive
O=C1NC(=O)N(c2ccccc2)C(=O)/C1=C\c1ccc([N+](=O)[O-])s1	inactive
CCCN1CCc2cccc3c2[C@H]1Cc1ccc(O)c(O)c1-3	inactive
Cc1ccc(N2C(=O)NC(=O)/C(=C/c3ccc(-c4ccc(C(=O)O)c(Cl)c4)o3)C2=O)cc1	inactive
Cc1ccc2c(c1)=C/C(=C\c1c(O)[nH]c(=O)[nH]c1=O)C(=O)N=2	inactive
CCCN1CCc2cc(O)cc3c2[C@H]1Cc1ccc(O)c(O)c1-3	inactive
